# Data: PubChem BioAssay (EPA / NIEHS)
# Results filed as inconclusive are left out. Activity calls are given as the source filed them. The calls were made as follows, unless noted: active = hit-call score of the fitted dose curve at least 0.9, where 1 is the maximum; inactive = score below 0.9.
# Columns and labels:
# [1] = IUF_NPC2a_radial_glia_migration_72hr: Leibniz Research Institute for Environmental Medicine (IUF) 72-hour Neural Progenitor Cell Migration Assay for Radial Glia Migration (NPC2a) (AID 2284299)
# Method in brief: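 Human fetal neural progenitor spheres (0.3 mm) plated on poly-D-lysine/laminin in N2 differentiation medium and exposed from day 0 at 7 concentrations; radial glia migration distance from sphere edge measured at 72 h on brightfield images, mean of four directions, vs DMSO.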
# [2] = IUF_NPC2b_neuronal_migration_120hr: Leibniz Research Institute for Environmental Medicine (IUF) 120-hour Neural Progenitor Cell Migration Assay for Neuron Migration (NPC2b) (AID 2284300)
# Method in brief: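 hNPC spheres, PDL/laminin, DMEM:F12 3:1 + 1% N2, 37C/5% CO2; 7 concentrations + solvent control (DMSO ≤0.1%), 5 d exposure, half-feed day 3. Fix 120 h, TUBB3 ICC, HCI: mean neuron migration distance ÷ glia distance.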
# [3] = IUF_NPC3_neuronal_differentiation_120hr: Leibniz Research Institute for Environmental Medicine (IUF) 120-hour Neuronal Differentiation Assay (NPC3) (AID 2284301)
# Method in brief: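 Human fetal (GW 16-19) neural progenitor spheres (0.3 mm) plated on poly-D-lysine/laminin in N2 differentiation medium, exposed 120 h at 37C with half-medium renewal day 3; 7 concentrations. TUBB3+ cells as % of Hoechst nuclei, CNN-identified; DMSO baseline.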
# [4] = IUF_NPC4_neurite_length_120hr: Leibniz Research Institute for Environmental Medicine (IUF) 120-hour Neuronal Morphology Assay for Neurite Length (NPC4) (AID 2284302)
# Method in brief: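 Human fetal neural progenitor spheres (0.3 mm) plated on poly-D-lysine/laminin in N2 differentiation medium, exposed from day 0 for 120 h with half-medium refresh at day 3, 37C. Mean neurite length (um) of TUBB3-positive neurons from skeletonized immunostaining images; DMSO ≤0.1%.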
# [5] = IUF_NPC5_oligodendrocyte_differentiation_120hr: Leibniz Research Institute for Environmental Medicine (IUF) 120-hour Oligodendrocyte Differentiation Assay (NPC5) (AID 2284304; active = hit-call score of the fitted dose curve at least 0.9, where 1 is the maximum;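 also: share of O4-positive cells among Hoechst nuclei found by CNN image analysis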)
# Experimental: IUF_NPC2-5 is a cell-based, multiplexed assay that uses hNPC, a human primary neural progenitor cells, with measurements taken at 72 or 120 hours after chemical dosing in a 96-well plate. Human neural progenitor cells (hNPC) are generated from human fetal brain cortex at gestational week (GW) 16-19. In the neural progenitor cell migration and differentiation assay (NPC2-5), hNPCs grown as spheres are plated on an extracellular matrix and migrate and differentiate out of the sphere core. The processes radial glia migration, neuronal and oligodendrocyte migration as well as neuronal differentiation, neuronal morphology and oligodendrocyte differentiation are studied using automated phase contrast imaging and automated fluorescence imaging in combination with high content image analysis. In parallel, the cell viability is assessed using an alamar blue viability assay and the cytotoxicity using a lactate dehydrogenase dependent membrane integrity assay.IUF_NPC5_oligodendrocyte_differentiation_120hr is one of 12 assay components measured from the IUF_NPC2-5 assay. Oligodendrocyte differentiation at 120 hr is determined as the number of all O4-positive cells in percent of the number of Hoechst-positive nuclei in the total neurosphere migration area (see IUF_NPC2a_ glia_migration_120hr) after 120 hr of migration/differentiation. Oligodendrocytes are automatically identified using a convolutional neural network (CNN) that was trained using manually annotated images of differentiated oligodendrocytes.Data from the IUF_NPC5_oligodendrocyte_differentiation_120hr component was analyzed at the endpoint IUF_NPC5_oligodendrocyte_differentiation_120hr in the positive analysis fitting direction relative to DMSO as the negative control and baseline of activity. Using a type of differentiation reporter, loss-of-signal activity can be used to understand developmental effects.
# Culture protocol: After the cell expansion period the cells are cultured for up to four weeks in which they are passaged every week as described in 3.6. Between one to three days after passaging spheres at a size of 0.3 mm are picked for the test method. For the assessment of neural progenitor cell migration and differentiation, the spheres are plated on poly-D-lysine/laminin coated 96-well flat bottom plates in differentiation medium (N2) to initiate migration and differentiation. Thereby one 0.3 mm big sphere is plated in the middle of a well. The differentiation medium consists of DMEM and Ham's F12 at a ratio of 3 to 1 supplemented with 1% N2 and 1% penicillin and streptomycin. Within 5 days NPCs radially migrate out of the sphere core and differentiate into radial glia cells (nestin positive), neurons (TUBB3 positive), oligodendrocytes (O4 positive) and astrocytes (GFAP positive). Cultivation during the test method is performed at 37C and 5% CO2 at a ph of 7.2-7.6.Exposure: 0.3 mm big hNPC are plated in the already prepared test conditions. Exposure starts at day 0 of differentiation and is continued over five days of differentiation until the experiment is terminated. Cells are fed with fresh medium at day 3 of differentiation. Therefore, half of the test condition solution (e.g. solvent control or compound dilution) is replaced by freshly prepared test condition solution.Test Method: Migration distance and cytotoxicity is determined after 72 hours based on brightfield images of each well. The assay is terminated by the assessment of cell viability and cytotoxicity as well as cell fixation after 120 h. Immunocytochemistry is performed for Hoechst positive nuclei, TUBB3 positive neurons and O4 positive oligodendrocytes. On the ICC images, migration after 120 hours, neuronal and oligodendrocyte number, neuronal morphology and neuron/oligodendrocyte specific migration is assessed. immunocytochemical staining (ICC) generates an image for each sphere. […]
# [6] = IUF_NPC4_neurite_area_120hr: Leibniz Research Institute for Environmental Medicine (IUF) 120-hour Neuronal Morphology Assay for Neurite Area (NPC4) (AID 2284305; active = hit-call score of the fitted dose curve at least 0.9, where 1 is the maximum)
# Method in brief: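 Human fetal neural progenitor spheres (0.3 mm) plated on poly-D-lysine/laminin in N2 differentiation medium, exposed 120 h (7 concentrations, DMSO ≤0.1%, half-medium refresh day 3). Fixed, TUBB3 immunostained; mean neurite area per neuron by Omnisphero skeletonization.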
# [7] = IUF_NPC2-5_cytotoxicity_72hr: Cytotoxicity Assessment at 72 hours in the Leibniz Research Institute for Environmental Medicine (IUF) Neural Progenitor Cell Migration and Differentiation Assay for Cytotoxicity (NPC2-5) (AID 2284306; active = hit-call score of the fitted dose curve at least 0.9, where 1 is the maximum;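 also: LDH release into supernatant measured by resorufin fluorescence marking membrane damage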)
# Method in brief: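 Human fetal primary neural progenitor spheres (0.3 mm) plated on poly-D-lysine/laminin in N2 differentiation medium, exposed from day 0 at 37C. LDH-dependent resazurin-to-resorufin fluorescence in supernatant at 72 h; 7 concentrations, DMSO at most 0.1%.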
# [8] = IUF_NPC2-5_cytotoxicity_120hr: Cytotoxicity Assessment at 120 hours in the Leibniz Research Institute for Environmental Medicine (IUF) Neural Progenitor Cell Migration and Differentiation Assay (NPC2-5) (AID 2284307; active = hit-call score of the fitted dose curve at least 0.9, where 1 is the maximum)
# Method in brief: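 hNPC spheres on PDL/laminin, N2 medium, 37C; 7 concs + solvent control, DMSO ≤0.1%; 5-day exposure, half medium changed day 3. LDH in supernatant at 120 h, resazurin→resorufin fluorescence, gain-of-signal.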
# [9] = IUF_NPC2-5_cell_number_120hr: Cell Number Assessment at 120 hours in the Leibniz Research Institute for Environmental Medicine (IUF) Neural Progenitor Cell Migration and Differentiation Assay (NPC2-5) (AID 2284308);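 also: count of Hoechst-stained nuclei in migration zone around plated human neural progenitor spheres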
# Method in brief: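 Hoechst-stained nuclei within the migration area were counted by automated high content imaging after 120 h. Single hNPC spheres differentiated on poly-D-lysine/laminin in DMEM/F12 (3:1) with 1% N2, compound present throughout, DMSO ≤0.1%.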
# [10] = VALA_TUBHUV_Agonist_CellCount: Viability Assessment in the VALA Sciences human Umbilical Vein Endothelial Tubule Formation (TUBHUV) Agonism Assay (AID 2284309; active = hit-call score of the fitted dose curve at least 0.9, where 1 is the maximum)
# Method in brief: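 HUVEC co-cultured 1:3 with HDF for 3 days in 10 ng/ml VEGF, then compounds added in VEGF medium for a further 3 days (72 h). Nuclear-stain/CD31 imaging cell count. Positive-direction fit versus 0.1% DMSO vehicle.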
SMILES,outcome [1],outcome [2],outcome [3],outcome [4],outcome [5],outcome [6],outcome [7],outcome [8],outcome [9],outcome [10],AC50 [1],AC50 [2],AC50 [9]
S=C([S-])NCCNC(=S)[S-].[Mn+2],inactive,inactive,inactive,inactive,inactive,inactive,inactive,inactive,inactive,–,–,–,–
CC(C)CCCCCCc1ccc(O)cc1,–,–,–,–,–,–,–,–,–,inactive,–,–,–
CC(C)(c1ccc(O)cc1)c1ccc(O)cc1,inactive,inactive,inactive,inactive,inactive,inactive,inactive,inactive,inactive,inactive,–,–,–
Cc1nn(C)c(Oc2ccccc2)c1C=NOCc1ccc(C(=O)OC(C)(C)C)cc1,–,–,inactive,inactive,inactive,inactive,inactive,inactive,–,–,2.48 µM (active),6.63 µM (active),5.04 µM (active)
CCCN(CCC)C(=O)SCC,inactive,inactive,inactive,inactive,inactive,inactive,inactive,inactive,inactive,–,–,–,–
O=C(O)c1ccccc1,inactive,inactive,inactive,inactive,inactive,inactive,inactive,inactive,inactive,–,–,–,–
CCN(CC)C(=O)c1cccc(C)c1,inactive,inactive,inactive,inactive,inactive,inactive,inactive,inactive,inactive,–,–,–,–
S=C(S)NCCNC(=S)S.[Mn+2].[S-]C([S-])=NCCN=C([S-])[S-].[Zn+2],inactive,inactive,inactive,inactive,inactive,inactive,inactive,inactive,inactive,inactive,–,–,–
CSC(=O)c1cccc2nnsc12,inactive,inactive,inactive,inactive,inactive,inactive,inactive,inactive,inactive,–,–,–,–
C#CCOC(=O)[C@@H](C)Oc1ccc(Oc2ncc(Cl)cc2F)cc1,inactive,inactive,inactive,inactive,–,inactive,inactive,inactive,inactive,–,–,–,–
N[C@@H](Cc1cc(I)c(Oc2ccc(O)c(I)c2)c(I)c1)C(=O)O,–,–,–,–,–,–,–,–,–,inactive,–,–,–
